BH1578 lux ind = quorum light induction in luxS cqsA deficient V. cholerae. V. cholerae BH1578 lux reporter, luminescence, 6 h. activation, % at 18.7 µM. 350,000 tested, 0.16% active. AID 588436; in the data active = activation mostly above about 9.7%, no sharp cut-off
PrPC surface inh = reduces human prion protein on the cell surface; P04156; cell surface PrPC, TR-FRET read-out; inhibition, % at 13.8 µM; 370,000 tested, 0.43% active; AID 720596; in the data active = inhibition above about 24%; also: 0% = median of the test wells and 100% = reference compound wells
GDH-TPI counter = counter-screen for M. tuberculosis FBA inhibitors: GDH-TPI coupled enzymes | 360,000 tested, 1.2% active | GDH-TPI coupled enzyme counterscreen, NADH absorbance | inhibition, % at 4.8 µM | AID 588335; in the data active = inhibition above about 30%;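 also: 0% = DMSO wells and 100% = wells lacking the enzyme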
3CLpro inhibitor = SARS-CoV 3CLpro protease inhibition | P0C6X7 | recombinant SARS-CoV 3CLpro, quenched FRET peptide cleavage | inhibition, % at 6 µM | 290,000 tested, 0.14% active; in the data active = inhibition above about 12%
Mtb FBA inh = inhibits M. tuberculosis FBA enzyme. P9WQA3. purified M. tuberculosis FBA, fluorescence read-out. inhibition, % at 1 µM. 360,000 tested, 2.3% active. AID 588726; in the data active = inhibition above about 27%;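 also: 0% = vehicle and 100% = reference inhibitor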
Target sequence (P9WQA3 whole entry, looked up): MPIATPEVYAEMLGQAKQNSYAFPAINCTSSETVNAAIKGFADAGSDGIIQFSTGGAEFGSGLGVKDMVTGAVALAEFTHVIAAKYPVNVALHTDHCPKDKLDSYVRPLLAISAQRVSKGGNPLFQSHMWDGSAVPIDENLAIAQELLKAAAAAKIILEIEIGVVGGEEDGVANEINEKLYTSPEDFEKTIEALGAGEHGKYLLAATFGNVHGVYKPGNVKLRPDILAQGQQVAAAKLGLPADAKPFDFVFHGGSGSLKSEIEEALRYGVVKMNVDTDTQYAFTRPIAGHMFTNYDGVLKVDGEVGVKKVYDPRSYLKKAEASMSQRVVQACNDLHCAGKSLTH
* = called active by the depositor; i = inactive; nt = not tested or not shown; + = active, no number. Shown are actives, neighbours in structure and some others; about 3.9% of the full set was active somewhere.

SMILES | BH1578 lux ind | PrPC surface inh | GDH-TPI counter | 3CLpro inhibitor | Mtb FBA inh
Cc1cc(=O)oc2c3c(cc(OCC(=O)NC(Cc4ccc(Cl)cc4)C(=O)O)c12)OC(C)(C)CC3 (stereo not drawn) | 0 | 2 | 14 | 6 | +
O=C(O)c1ccc(N(c2ccccc2)c2ccccc2)cc1 | -1 | 10 | 15 | 5 | +
Nc1c(C(=O)Nc2ccccc2)sc2nc(-c3cccnc3)ccc12 | nt | 0 | nt | 0 | nt
CNc1cncc(-c2ccc(CN3CCOCC3)cc2)n1 | -3 | -15 | 12 | nt | +
Cc1ccsc1C1CC(=O)OC2=C1C(=O)CC(C)(C)C2 (stereo not drawn) | nt | nt | nt | -7 | nt
COc1ccc2c(c1)c(C(=O)N/N=C/c1ccc(O)c(O)c1)c(C)n2C | -3 | 4 | 44* | -2 | -5
CC(C)(CNC(=O)/C=C/c1ccc(F)cc1)CNC(=O)/C=C/c1ccc(F)cc1 | i | -16 | 1 | 2 | -3
CCCN1C(=O)/C(=C/c2c(N3CCNC(=O)C3CC(=O)OC)nc3c(C)cccn3c2=O)SC1=S (stereo not drawn) | nt | nt | nt | -2 | nt
O=C(N/N=C/c1ccc(O)c([N+](=O)[O-])c1)C(O)(c1ccccc1)c1ccccc1 | -1 | -10 | 35* | 4 | -4
O=C(Nc1cccnc1)Nc1cc(Cl)cc(Cl)c1 | -3 | 4 | 8 | 12 | 2
CCN(c1ccc(C)cc1)S(=O)(=O)c1nnc(NC(=O)c2ccco2)s1 | 0 | 5 | 41* | 5 | 5
Cc1cc(C)n(C(=O)c2cc3sccc3[nH]2)n1 | 0 | -5 | 33* | 3 | 0
Cc1nn(-c2ccccc2)c2sc(C(=O)NCC3CCCO3)cc12 (stereo not drawn) | nt | -4 | nt | nt | nt
CC(C)NC(=O)c1ccc(-c2cc(C(F)(F)F)ccc2Cl)o1 | -2 | -5 | 5 | -3 | 4
Cc1ccc2cc(CN(CCO)Cc3nnnn3Cc3ccc(F)cc3)c(=O)[nH]c2c1 | nt | -2 | 5 | 2 | 13
O=C(CCN1C(=O)S/C(=C\c2ccccc2)C1=O)Nc1ccc(O)cc1C(=O)O | -1 | -3 | 38* | 7 | -2
CCc1cc(C(=O)N2CCCC(C(=O)c3cccc4ccccc34)C2)n(C)n1 (stereo not drawn) | 0 | 2 | 2 | 6 | -4
Cc1ccc(S(=O)(=O)NN=Cc2ccccc2Cl)cc1 | i | 0 | 13 | nt | -2
CN(C)/C=C1\N=C(c2ccccc2)OC1=O | i | -9 | 35* | 1 | -3
COc1cc(/C=C(\C#N)C(=O)c2ccc(O)c(O)c2)cc(I)c1O | 1 | -2 | 55* | nt | -6
CC1(C(=O)Nc2ccc3c(c2)OCCO3)CCN1C(=O)c1ccco1 (stereo not drawn) | -1 | 0 | 9 | nt | -2
Nc1ccn([C@@H]2O[C@H](C(=O)N[C@H](Cc3ccccc3)C(=O)N[C@H]3CCCCNC3=O)[C@@H](O)[C@H]2O)c(=O)n1 | nt | 6 | nt | nt | nt
CC(C)(C)C(=O)CSc1nc(N)cc(=O)[nH]1 | 0 | -2 | 35* | -1 | 2
CC(C)(C)S(=O)N1Cc2cc(C(=O)N[C@@H]3CCN(Cc4ccccc4)C3)nc(-c3cccc(-c4cc5ccccc5o4)c3)c2[C@@H]1CCO (stereo partly drawn) | nt | -1 | nt | nt | 0
CCc1cc(=O)oc2c(C)c(O)c(CN3CCCCC3)cc12 | -1 | -3 | 32* | 4 | +
SMILES | BH1578 lux ind | PrPC surface inh | GDH-TPI counter | 3CLpro inhibitor | Mtb FBA inh
COC(=O)N/N=C/c1ccc(-c2cc(Cl)cc(Cl)c2)o1 | 0 | -5 | 46* | 1 | -5
CCn1cc(/C=C(\NC(=O)c2ccc(OC)c(OC)c2)C(=O)N2CCN(C)CC2)c2ccccc21 | i | -13 | 27 | -3 | -2
Cc1ccc(/C=C/C(=O)Nc2sc3c(c2C#N)CCCC3)o1 | 0 | -3 | 16 | 0 | 1
CCc1nc2c(OCc3ccc(Cl)cc3)cccn2c1N(C)C(=O)c1ccc2c(c1)OCO2 | 0 | -5 | 9 | nt | 3
COc1cccc(C(C(=O)NC2CCCCC2)N(CC2CCCO2)C(=O)CNC(=O)c2ccco2)c1 (stereo not drawn) | -1 | -4 | 2 | -7 | -1
Cc1ccc(NC(=O)CN2C(=O)N/C(=C\c3cccnc3)C2=O)cc1 | 0 | 1 | 3 | 3 | 3
Cc1ccccc1-n1c(O)c(/C=N/NC(=O)c2ccccc2O)c(=O)[nH]c1=S | 0 | -3 | 31* | -1 | 5
Cc1cc(OCC(=O)NC(Cc2ccc(Cl)cc2)C(=O)O)c2c3c(c(=O)oc2c1)CCC3 (stereo not drawn) | -1 | -3 | 9 | 5 | 72*
Cc1cccc2cc(C(c3nnnn3C3CCCC3)N3CCOCC3)c(=O)[nH]c12 (stereo not drawn) | i | 1 | 16 | 2 | 2
Oc1cc(O)cc(-c2cc3ccc(O)cc3o2)c1 | 0 | 4 | 0 | nt | 177*

Source: PubChem
